Measurements published in paper PMC4336329 (PLoS ONE, 2015).
Hit rate of the full screen: of about 310,000 compounds, about 14,000 (4.5%) showed an effect of 50% or more. The effect is printed as a negative number. The list comes from a sample in which strong results are over-represented; it also holds similar structures and randomly drawn compounds.

biological target: human ether-à-go-go-related gene (hERG) potassium channel (human, UniProt Q12809); experiment: primary screen, population patch clamp on CHO cells stably expressing hERG; higher = less effect of the substance
Sequence (Q12809 whole entry, looked up): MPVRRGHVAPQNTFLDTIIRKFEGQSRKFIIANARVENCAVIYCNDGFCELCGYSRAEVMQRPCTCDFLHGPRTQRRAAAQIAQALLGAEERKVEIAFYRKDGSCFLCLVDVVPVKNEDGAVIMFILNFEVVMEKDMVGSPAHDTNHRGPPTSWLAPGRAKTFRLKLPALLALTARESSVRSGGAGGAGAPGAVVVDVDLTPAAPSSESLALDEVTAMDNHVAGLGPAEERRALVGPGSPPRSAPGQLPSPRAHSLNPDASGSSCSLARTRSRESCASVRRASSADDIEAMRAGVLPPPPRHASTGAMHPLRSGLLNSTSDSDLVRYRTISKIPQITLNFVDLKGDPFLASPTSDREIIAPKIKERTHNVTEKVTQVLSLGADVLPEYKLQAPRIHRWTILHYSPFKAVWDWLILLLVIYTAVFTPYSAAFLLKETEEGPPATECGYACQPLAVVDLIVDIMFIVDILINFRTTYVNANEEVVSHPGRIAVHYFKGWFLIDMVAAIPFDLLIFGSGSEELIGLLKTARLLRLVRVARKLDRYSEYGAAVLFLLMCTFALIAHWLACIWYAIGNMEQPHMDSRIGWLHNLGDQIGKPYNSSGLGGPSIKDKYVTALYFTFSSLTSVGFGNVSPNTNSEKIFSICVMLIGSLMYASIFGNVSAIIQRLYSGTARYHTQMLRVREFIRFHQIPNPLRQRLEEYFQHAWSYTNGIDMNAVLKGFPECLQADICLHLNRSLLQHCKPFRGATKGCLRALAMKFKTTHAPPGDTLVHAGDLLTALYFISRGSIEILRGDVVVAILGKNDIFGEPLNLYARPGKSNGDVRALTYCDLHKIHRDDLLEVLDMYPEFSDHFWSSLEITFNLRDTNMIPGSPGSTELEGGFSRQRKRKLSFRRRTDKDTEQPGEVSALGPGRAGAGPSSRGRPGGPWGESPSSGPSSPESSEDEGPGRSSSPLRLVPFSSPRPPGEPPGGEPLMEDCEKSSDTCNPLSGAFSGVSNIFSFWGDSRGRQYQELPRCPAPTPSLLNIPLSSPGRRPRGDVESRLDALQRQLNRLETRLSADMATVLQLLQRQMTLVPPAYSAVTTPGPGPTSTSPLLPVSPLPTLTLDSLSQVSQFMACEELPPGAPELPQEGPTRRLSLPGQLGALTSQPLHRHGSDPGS
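Note: peak tail current of the secondary pulse compared with the same well before compound.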

Going from `CN(C)S(=O)(=O)N1CCN(C(=O)c2ccccc2)CC1` to `O=C(CN1CCN(S(=O)(=O)c2ccccc2)CC1)N1CCCCC1`, the “hERG current change (%, negative = inhibition) at 10uM” value rises from 8.25% to 10.8%.

Compared with `CC(C)NC(=S)N/N=C1\CCCc2ccccc21`, `CC(C)NC(=S)N/N=C1\CCCCc2ccccc21` is lower in “hERG current change (%, negative = inhibition) at 10uM” value: 10.4% for the first, -21.1% for the second.

Going from `CCCCNC(=S)N/N=C1\CCCCc2ccccc21` to `CCNC(=S)N/N=C1\CCCCc2ccccc21`, the “hERG current change (%, negative = inhibition) at 10uM” value rises from -64.4% to -3.93%.

Going from `C=C(C)CNC(=S)N/N=C1\CCCCc2ccccc21` to `C=C(C)CNC(=S)NN=C1c2ccccc2-c2ccccc21`, the “hERG current change (%, negative = inhibition) at 10uM” value rises from -60.3% to 6.79%.

Going from `COc1cc(CCCN2C(=O)C(=O)NC[C@@H]2CC2CCCCC2)cc(OC)c1OC` to `COc1cc(C(=O)NCCCNc2ccc([N+](=O)[O-])cc2)cc(OC)c1OC`, the “hERG current change (%, negative = inhibition) at 10uM” value falls from 4% to -57.6%.

Going from `N#Cc1cc[n+](CC(=O)c2ccc(NC(=O)c3ccccc3)cc2)cc1.[Br-]` to `O=C(Nc1ccccc1C(=O)Nc1ccncc1)c1ccc([N+](=O)[O-])cc1`, the “hERG current change (%, negative = inhibition) at 10uM” value rises from -14.6% to -4.77%.

Compared with `Cc1ccc(SCCNC(=O)/C=C/c2ccc(Cl)cc2)cc1`, `O=C(NCCNc1ccc([N+](=O)[O-])cc1)c1ccc(Cl)cc1` is lower in “hERG current change (%, negative = inhibition) at 10uM” value: -0.0121% for the first, -52.8% for the second.

First: CC(C)C(NC(=O)/C=C/c1ccc(F)cc1)C(C)C
Second: COC(=O)C(CC(C)C)NC(=O)c1ccc([N+](=O)[O-])cc1 (stereo not drawn)
The “hERG current change (%, negative = inhibition) at 10uM” value of the first is higher: 16.1% for the first, -23.2% for the second.

First: CCN(CC)CCCNC(=O)CC1Oc2ccc(C)cc2NC1=O (stereo not drawn)
Second: CCCCN(CCCC)CCCNC(=O)CC1Oc2ccc(C)cc2NC1=O (stereo not drawn)
The “hERG current change (%, negative = inhibition) at 10uM” value of the first is higher: 0.515% for the first, -49.5% for the second.

Compared with `COc1ccc(N2CCN(CCCNC(=O)CC3Oc4ccc(C)cc4NC3=O)CC2)cc1` (stereo not drawn), `Cc1ccc2c(c1)NC(=O)C(CC(=O)NCCCN1CCN(c3cc(C)ccc3C)CC1)O2` (stereo not drawn) is lower in “hERG current change (%, negative = inhibition) at 10uM” value: -55.5% for the first, -61.4% for the second.

First: Cc1ccc2c(c1)NC(=O)C(CC(=O)NCCCN1CCCCC1C)O2 (stereo not drawn)
Second: CCC1CCCCN1CCCNC(=O)CC1Oc2ccc(C)cc2NC1=O (stereo not drawn)
The “hERG current change (%, negative = inhibition) at 10uM” value of the first is higher: -4.68% for the first, -7.95% for the second.

Going from `CCN(CCCNC(=O)CC1Oc2ccc(C)cc2NC1=O)Cc1ccccc1` (stereo not drawn) to `Cc1ccc2c(c1)NC(=O)C(CC(=O)NCCCN1CCc3ccccc3C1)O2` (stereo not drawn), the “hERG current change (%, negative = inhibition) at 10uM” value falls from -61.5% to -65.7%.

Going from `Cc1ccc2c(c1)NC(=O)C(CC(=O)NCCCN1CCCC1)O2` (stereo not drawn) to `Cc1ccc2c(c1)NC(=O)C(CC(=O)NCCCN1CCCCC1)O2` (stereo not drawn), the “hERG current change (%, negative = inhibition) at 10uM” value falls from 12.6% to -0.113%.

First: COc1ccc(NC(=O)CC2Oc3ccc(C)cc3NC2=O)cc1 (stereo not drawn)
Second: Cc1ccc2c(c1)NC(=O)C(CC(=O)NCCCN1CCCC1=O)O2 (stereo not drawn)
The “hERG current change (%, negative = inhibition) at 10uM” value of the first is lower: 11.3% for the first, 16.5% for the second.

Compared with `CCn1cc(C(=O)NCc2ccco2)c(=O)c2cc(S(=O)(=O)N3CC(C)CC(C)C3)ccc21` (stereo not drawn), `O=C(NCc1ccco1)c1cc([N+](=O)[O-])ccc1N1CCOCC1` is lower in “hERG current change (%, negative = inhibition) at 10uM” value: -7.3% for the first, -25.4% for the second.

Going from `O=c1c2ccccc2nnn1CSc1nnc(-c2cccnc2)n1-c1ccccc1F` to `Cn1c(Cn2nnc3ccccc32)nnc1SCC(=O)N1c2ccccc2CCc2ccccc21`, the “hERG current change (%, negative = inhibition) at 10uM” value falls from 11.5% to -23.6%.

Going from `CNC(=O)c1cc(S(=O)(=O)Nc2ccc3c(c2)OCO3)ccc1C` to `O=C(NCCNc1ccc([N+](=O)[O-])cc1)c1cc(F)c(F)cc1Cl`, the “hERG current change (%, negative = inhibition) at 10uM” value falls from 4.42% to -45.1%.

Going from `COc1ccc(CCNC(=O)CCCCC(=O)NCCc2ccc(OC)c(OC)c2)cc1OC` to `COc1ccc2nc(NCCCNC(=O)c3cc(OC)c(OC)c(OC)c3)c(C#N)cc2c1`, the “hERG current change (%, negative = inhibition) at 10uM” value falls from 4.7% to -11%.

Going from `CCN(c1ccc(OC)cc1)S(=O)(=O)c1nnc(NC(=O)c2ccccc2Cl)s1` to `COc1ccc(N(CC(=O)Nc2cccc(C(C)=O)c2)S(C)(=O)=O)cc1OC`, the “hERG current change (%, negative = inhibition) at 10uM” value falls from 15.5% to -10.5%.

Compared with `Cc1ccnc(NC(=O)C2CCN(S(=O)(=O)c3ccc4c(c3)CC(C)N4C(=O)C3CCC3)CC2)c1` (stereo not drawn), `CN(C(=O)c1ccc(NC(=O)Cc2ccc(NC(=O)C3CCN(C(=O)C4CCCC4)CC3)cc2)cc1)C1CC1` is higher in “hERG current change (%, negative = inhibition) at 10uM” value: -0.431% for the first, 22.8% for the second.

Compared with `COc1cc(/C=C(\C#N)C(=O)Nc2cccc(C(=O)O)c2)ccc1OCc1ccc(F)cc1`, `COc1ccc(C(=O)NCCNc2ccc([N+](=O)[O-])cc2)cc1OC` is lower in “hERG current change (%, negative = inhibition) at 10uM” value: 22.6% for the first, -1.31% for the second.

Compared with `C=CCSc1nnnn1-c1ccc(OC)cc1`, `c1ccc(-n2nnnc2CN2CCOCC2)cc1` is higher in “hERG current change (%, negative = inhibition) at 10uM” value: -20% for the first, 14.8% for the second.

First: Cc1ccc(CNC(=O)CCCNC(=O)c2ccc(Cl)cc2)n1C
Second: COc1ccc(C(=O)NCCNc2ccc([N+](=O)[O-])cc2)cc1
The “hERG current change (%, negative = inhibition) at 10uM” value of the first is higher: 2.05% for the first, -40.9% for the second.

Compared with `Cc1ccc(CN2CCN(Cc3cn(C)nc3C)CC2CCO)o1` (stereo not drawn), `Cc1nn(C(C)C(=O)NCCN2CCCC2)c(=O)c2c1sc1ccccc12` (stereo not drawn) is lower in “hERG current change (%, negative = inhibition) at 10uM” value: 12.4% for the first, 1.56% for the second.

First: CCOC(=O)C1(CCOc2ccccc2)CCN(Cc2cccc(F)c2)CC1
Second: CCOC(=O)C1(CCOc2ccccc2)CCN(Cc2cccc(O)c2)CC1
The “hERG current change (%, negative = inhibition) at 10uM” value of the first is lower: -65.4% for the first, -63.1% for the second.

Compared with `CCOC(=O)C1(CCOc2ccccc2)CCN(Cc2cccc(OC)c2)CC1`, `CCOC(=O)C1(CCOc2ccccc2)CCN(Cc2cccc(OCCO)c2)CC1` is lower in “hERG current change (%, negative = inhibition) at 10uM” value: -76.1% for the first, -83.4% for the second.

Compared with `CCOC(=O)C1(CCOC)CCN(Cc2cccc(OCc3ccccc3)c2)CC1`, `CCOC(=O)C1(CCOc2ccccc2)CCN(Cc2cc(OC)cc(OC)c2)CC1` is lower in “hERG current change (%, negative = inhibition) at 10uM” value: -42.4% for the first, -79.8% for the second.

Compared with `COc1ccccc1NCCC(=O)OCC(=O)NCc1ccco1`, `O=C(CCNC(=O)c1ccco1)Nc1ccccc1OC(F)F` is lower in “hERG current change (%, negative = inhibition) at 10uM” value: 23.7% for the first, 10.4% for the second.

Going from `O=C(NCCc1ccc(OC(F)F)cc1)C1CC(=O)N(c2ccc3c(c2)OCCO3)C1` (stereo not drawn) to `Cc1ccc(CNC(=O)C2CCC(=O)N2Cc2ccccc2Cl)cc1` (stereo not drawn), the “hERG current change (%, negative = inhibition) at 10uM” value rises from -47.6% to 2.52%.

Going from `CNC(=S)N/N=C/c1cc(C)ccc1C` to `Cc1cc(OCC(=O)NC(C)(C)C)ccc1Cl`, the “hERG current change (%, negative = inhibition) at 10uM” value falls from 20.7% to 7.04%.

First: O=C(CCc1ccccc1)Nc1ncc([N+](=O)[O-])s1
Second: COc1ccccc1-c1cc(C(=O)NCCc2ccccc2)no1
The “hERG current change (%, negative = inhibition) at 10uM” value of the first is lower: 2.96% for the first, 5.18% for the second.

First: O=C(CN1CCN(S(=O)(=O)c2ccc(Cl)s2)CC1)N1CCOCC1
Second: Cc1ccc(S(=O)(=O)N2CCN(CC(=O)N3CCOCC3)CC2)cc1
The “hERG current change (%, negative = inhibition) at 10uM” value of the first is lower: 14.4% for the first, 16.8% for the second.

First: O=C(CN1CCN(S(=O)(=O)c2ccc(Cl)c(Cl)c2)CC1)N1CCCCC1
Second: O=C(CN1CCN(S(=O)(=O)c2cccc(Cl)c2)CC1)N1CCCCC1
The “hERG current change (%, negative = inhibition) at 10uM” value of the first is lower: -53.5% for the first, -24.8% for the second.

Compared with `Cc1cc(Cl)c(C)c(S(=O)(=O)N2CCN(CC(=O)N3CCOCC3)CC2)c1Cl`, `CCOC(=O)[C@H]1[C@H]2COc3ccc(C)cc3[C@@H]2N2C(=O)CN(CC3CCCO3)C(=O)[C@@]12C` (stereo partly drawn) is higher in “hERG current change (%, negative = inhibition) at 10uM” value: -64.8% for the first, 7.72% for the second.

First: COc1ccc2c(c1)O[C@@]1(CCCC[C@@H]1C)CC2=O
Second: COC(=O)c1ccc2c(c1)NC1=C(C(=O)CC(C)(C)C1)C(c1ccncc1)N2 (stereo not drawn)
The “hERG current change (%, negative = inhibition) at 10uM” value of the first is higher: -1.09% for the first, -4.48% for the second.

Going from `CCC(C)Sc1nc2c(c(=O)[nH]c(=O)n2C)n1C` (stereo not drawn) to `CC1CCN(C(c2cc3cc4c(cc3[nH]c2=O)OCO4)c2nnnn2CC2CCCO2)CC1` (stereo not drawn), the “hERG current change (%, negative = inhibition) at 10uM” value rises from -4.04% to -3.99%.

Compared with `Cn1c(C(=O)N2CCN(c3nc4ccccc4s3)CC2)cc2sccc21`, `CC(=O)/C(C(=N)N1CCN(C(c2ccccc2)c2ccccc2)CC1)=C(\C)O` is higher in “hERG current change (%, negative = inhibition) at 10uM” value: -8.35% for the first, 8.3% for the second.

Going from `COC(=O)C(CCCCNC(=O)c1ccc([N+](=O)[O-])cc1)NC(=O)c1ccc([N+](=O)[O-])cc1` (stereo not drawn) to `O=C(NCCCCC(NC(=O)c1ccc([N+](=O)[O-])cc1)C(=O)O)c1ccc([N+](=O)[O-])cc1` (stereo not drawn), the “hERG current change (%, negative = inhibition) at 10uM” value rises from -76.3% to -44.7%.

Compared with `O=C(NNC(=O)c1ccncc1)Nc1ccc([N+](=O)[O-])cc1`, `O=C(Nc1ccc(Nc2ccncc2)cc1)c1ccc([N+](=O)[O-])cc1` is lower in “hERG current change (%, negative = inhibition) at 10uM” value: 11.2% for the first, -59.5% for the second.

Compared with `O=C(CCNc1ccc(Cc2ccncc2)cc1)c1ccc([N+](=O)[O-])cc1`, `O=C(CCNc1ccc(Cc2ccncc2)cc1)c1cccc([N+](=O)[O-])c1` is higher in “hERG current change (%, negative = inhibition) at 10uM” value: -56.8% for the first, 11% for the second.

First: COc1ccccc1C(=O)NCCCNc1ccc([N+](=O)[O-])cc1
Second: O=[N+]([O-])c1ccc(NCc2ccncc2)cc1
The “hERG current change (%, negative = inhibition) at 10uM” value of the first is lower: -19.2% for the first, -3.55% for the second.

First: COc1cccc(CN2CCNC(=O)C2CC(=O)NCCc2ccccn2)c1 (stereo not drawn)
Second: CCOc1ccc2nc(NCCCNC(=O)c3cc(OC)c(OC)c(OC)c3)c(C#N)cc2c1
The “hERG current change (%, negative = inhibition) at 10uM” value of the first is higher: 9.8% for the first, -51.3% for the second.

Compared with `Nc1ccc(SCCN2C(=O)c3ccccc3C2=O)cc1`, `CCOc1ccc2nc(NCCNC(=O)c3cc(OC)c(OC)c(OC)c3)c(C#N)cc2c1` is higher in “hERG current change (%, negative = inhibition) at 10uM” value: -1.22% for the first, 5.24% for the second.

In the case of `BrCC(Br)C1CCC(Br)C(Br)C1` (stereo not drawn), the “hERG current change (%, negative = inhibition) at 10uM” value is reported as 20.6%.
